About 8,800 targets were measured; listed, in parts, are those with a hit and a random draw of the rest. About 0.5% of all pairs of compound and target were hits.

UniProt Q96F44, sequence (Q96F44 whole entry, looked up): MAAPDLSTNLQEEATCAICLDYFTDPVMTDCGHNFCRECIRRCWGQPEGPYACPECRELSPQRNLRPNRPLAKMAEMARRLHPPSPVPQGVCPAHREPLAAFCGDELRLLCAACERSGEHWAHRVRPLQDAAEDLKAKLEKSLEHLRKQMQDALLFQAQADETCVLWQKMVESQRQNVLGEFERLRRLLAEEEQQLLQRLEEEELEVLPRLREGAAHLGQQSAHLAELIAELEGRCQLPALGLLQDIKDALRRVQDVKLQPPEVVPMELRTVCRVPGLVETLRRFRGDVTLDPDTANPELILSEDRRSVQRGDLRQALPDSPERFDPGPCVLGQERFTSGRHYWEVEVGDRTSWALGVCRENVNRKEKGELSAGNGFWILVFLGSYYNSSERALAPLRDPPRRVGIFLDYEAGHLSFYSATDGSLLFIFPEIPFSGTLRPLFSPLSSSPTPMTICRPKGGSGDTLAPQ
UniProt Q9NUQ7, sequence (Q9NUQ7 whole entry, looked up): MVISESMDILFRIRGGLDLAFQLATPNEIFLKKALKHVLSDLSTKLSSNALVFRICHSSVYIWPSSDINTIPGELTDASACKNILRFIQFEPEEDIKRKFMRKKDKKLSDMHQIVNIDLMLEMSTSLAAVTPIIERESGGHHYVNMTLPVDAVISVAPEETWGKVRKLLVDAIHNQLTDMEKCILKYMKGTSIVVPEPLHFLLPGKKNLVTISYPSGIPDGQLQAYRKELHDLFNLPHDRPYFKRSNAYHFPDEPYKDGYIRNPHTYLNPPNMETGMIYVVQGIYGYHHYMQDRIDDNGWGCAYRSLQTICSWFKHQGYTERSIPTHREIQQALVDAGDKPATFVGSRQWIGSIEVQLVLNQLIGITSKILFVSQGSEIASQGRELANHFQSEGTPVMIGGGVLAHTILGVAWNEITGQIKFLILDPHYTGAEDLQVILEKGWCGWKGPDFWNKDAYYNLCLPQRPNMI
UniProt Q14CS0, sequence (Q14CS0 whole entry, looked up): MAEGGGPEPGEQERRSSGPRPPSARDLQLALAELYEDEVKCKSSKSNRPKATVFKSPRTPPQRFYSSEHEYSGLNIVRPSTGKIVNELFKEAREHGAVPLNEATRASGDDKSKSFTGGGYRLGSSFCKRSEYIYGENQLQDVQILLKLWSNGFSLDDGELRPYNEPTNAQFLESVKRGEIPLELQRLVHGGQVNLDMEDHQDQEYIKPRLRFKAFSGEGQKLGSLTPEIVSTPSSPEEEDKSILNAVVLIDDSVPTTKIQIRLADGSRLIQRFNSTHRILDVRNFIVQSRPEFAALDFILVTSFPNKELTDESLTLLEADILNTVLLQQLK
UniProt P42166, sequence (P42166 whole entry, looked up): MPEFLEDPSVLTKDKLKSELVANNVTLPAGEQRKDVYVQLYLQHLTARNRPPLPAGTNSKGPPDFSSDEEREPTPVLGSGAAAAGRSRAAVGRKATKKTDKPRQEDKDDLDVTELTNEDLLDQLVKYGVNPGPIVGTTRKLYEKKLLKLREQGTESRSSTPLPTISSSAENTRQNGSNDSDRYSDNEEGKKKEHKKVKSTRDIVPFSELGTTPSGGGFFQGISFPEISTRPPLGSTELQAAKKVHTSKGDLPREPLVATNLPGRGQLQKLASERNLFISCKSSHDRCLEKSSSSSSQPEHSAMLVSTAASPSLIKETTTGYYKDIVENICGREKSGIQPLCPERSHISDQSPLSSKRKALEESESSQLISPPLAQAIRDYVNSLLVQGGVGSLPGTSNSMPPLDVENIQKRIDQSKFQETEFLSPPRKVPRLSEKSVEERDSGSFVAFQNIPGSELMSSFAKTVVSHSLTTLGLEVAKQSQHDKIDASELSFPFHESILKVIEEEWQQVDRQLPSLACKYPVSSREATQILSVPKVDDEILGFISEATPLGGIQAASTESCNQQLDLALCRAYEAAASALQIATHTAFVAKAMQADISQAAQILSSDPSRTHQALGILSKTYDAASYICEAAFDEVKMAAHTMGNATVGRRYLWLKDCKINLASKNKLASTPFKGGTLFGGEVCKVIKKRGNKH
UniProt Q9NUY8, sequence (Q9NUY8 whole entry, looked up): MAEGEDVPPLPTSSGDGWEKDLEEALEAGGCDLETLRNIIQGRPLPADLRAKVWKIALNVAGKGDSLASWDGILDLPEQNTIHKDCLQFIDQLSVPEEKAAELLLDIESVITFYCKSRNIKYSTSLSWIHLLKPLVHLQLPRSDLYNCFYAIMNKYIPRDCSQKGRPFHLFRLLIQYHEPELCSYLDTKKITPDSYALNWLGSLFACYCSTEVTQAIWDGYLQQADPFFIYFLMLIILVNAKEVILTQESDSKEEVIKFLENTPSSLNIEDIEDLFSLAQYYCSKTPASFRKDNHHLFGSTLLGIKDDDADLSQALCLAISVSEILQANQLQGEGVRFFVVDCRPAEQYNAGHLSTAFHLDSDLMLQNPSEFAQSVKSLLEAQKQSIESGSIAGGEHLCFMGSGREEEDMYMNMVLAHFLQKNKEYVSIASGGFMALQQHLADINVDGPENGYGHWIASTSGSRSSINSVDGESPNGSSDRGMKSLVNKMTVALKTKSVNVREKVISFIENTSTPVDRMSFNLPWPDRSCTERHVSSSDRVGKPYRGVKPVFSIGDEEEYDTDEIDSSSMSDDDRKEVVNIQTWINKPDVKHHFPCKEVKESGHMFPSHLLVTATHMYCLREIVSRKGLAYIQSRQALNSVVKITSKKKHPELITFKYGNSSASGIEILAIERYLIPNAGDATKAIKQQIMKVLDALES
UniProt P36406, sequence (P36406 whole entry, looked up): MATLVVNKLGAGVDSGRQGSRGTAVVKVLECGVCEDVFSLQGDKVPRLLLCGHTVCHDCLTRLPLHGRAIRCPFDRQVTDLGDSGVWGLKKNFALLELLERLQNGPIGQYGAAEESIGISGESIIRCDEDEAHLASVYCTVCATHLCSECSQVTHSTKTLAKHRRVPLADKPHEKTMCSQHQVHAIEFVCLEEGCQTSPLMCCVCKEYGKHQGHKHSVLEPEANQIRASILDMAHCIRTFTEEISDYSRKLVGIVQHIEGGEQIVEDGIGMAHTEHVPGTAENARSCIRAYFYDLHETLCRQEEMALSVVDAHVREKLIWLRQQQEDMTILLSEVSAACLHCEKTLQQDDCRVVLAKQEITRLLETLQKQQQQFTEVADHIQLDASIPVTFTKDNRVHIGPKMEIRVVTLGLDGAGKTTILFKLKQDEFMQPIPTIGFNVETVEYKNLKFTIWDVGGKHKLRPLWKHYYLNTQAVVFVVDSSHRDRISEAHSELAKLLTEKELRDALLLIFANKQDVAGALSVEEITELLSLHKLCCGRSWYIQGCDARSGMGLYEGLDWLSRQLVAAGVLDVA
UniProt Q9UKE5, sequence (Q9UKE5 whole entry, looked up): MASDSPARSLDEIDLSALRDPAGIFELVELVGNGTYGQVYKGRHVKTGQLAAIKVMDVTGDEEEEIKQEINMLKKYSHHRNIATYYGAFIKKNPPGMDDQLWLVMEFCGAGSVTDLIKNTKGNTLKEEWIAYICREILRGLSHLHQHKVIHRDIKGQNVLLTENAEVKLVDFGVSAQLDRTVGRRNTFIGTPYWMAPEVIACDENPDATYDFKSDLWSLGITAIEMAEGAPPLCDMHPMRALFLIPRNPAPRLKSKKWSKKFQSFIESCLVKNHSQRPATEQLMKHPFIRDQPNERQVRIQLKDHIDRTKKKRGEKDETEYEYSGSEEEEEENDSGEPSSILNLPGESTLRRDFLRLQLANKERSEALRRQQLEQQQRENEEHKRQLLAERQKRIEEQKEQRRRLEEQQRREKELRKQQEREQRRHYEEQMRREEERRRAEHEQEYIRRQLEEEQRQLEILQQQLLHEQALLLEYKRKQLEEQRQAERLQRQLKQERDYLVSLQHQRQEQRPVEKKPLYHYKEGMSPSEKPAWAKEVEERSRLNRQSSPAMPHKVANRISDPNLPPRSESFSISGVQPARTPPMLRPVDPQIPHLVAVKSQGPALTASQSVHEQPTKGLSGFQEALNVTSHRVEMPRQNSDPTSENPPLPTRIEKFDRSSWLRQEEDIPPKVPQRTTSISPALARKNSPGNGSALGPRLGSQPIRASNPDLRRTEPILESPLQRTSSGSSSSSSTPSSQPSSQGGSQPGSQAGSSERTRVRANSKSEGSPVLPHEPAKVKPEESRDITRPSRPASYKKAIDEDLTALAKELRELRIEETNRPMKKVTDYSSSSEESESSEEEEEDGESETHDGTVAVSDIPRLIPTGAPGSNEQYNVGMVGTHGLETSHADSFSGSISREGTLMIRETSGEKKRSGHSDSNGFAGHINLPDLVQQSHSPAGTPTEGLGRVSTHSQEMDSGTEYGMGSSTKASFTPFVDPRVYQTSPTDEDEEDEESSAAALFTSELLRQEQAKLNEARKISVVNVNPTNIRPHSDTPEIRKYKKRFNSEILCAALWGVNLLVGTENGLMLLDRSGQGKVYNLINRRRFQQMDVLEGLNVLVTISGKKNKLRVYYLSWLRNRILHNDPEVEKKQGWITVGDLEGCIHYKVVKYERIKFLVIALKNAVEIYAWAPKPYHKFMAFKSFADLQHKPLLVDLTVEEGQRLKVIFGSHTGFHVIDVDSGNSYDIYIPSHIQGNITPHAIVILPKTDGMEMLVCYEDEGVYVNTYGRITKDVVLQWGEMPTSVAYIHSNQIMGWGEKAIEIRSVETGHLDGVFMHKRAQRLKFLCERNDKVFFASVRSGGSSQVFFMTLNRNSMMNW
UniProt Q8N0Z6, sequence (Q8N0Z6 whole entry, looked up): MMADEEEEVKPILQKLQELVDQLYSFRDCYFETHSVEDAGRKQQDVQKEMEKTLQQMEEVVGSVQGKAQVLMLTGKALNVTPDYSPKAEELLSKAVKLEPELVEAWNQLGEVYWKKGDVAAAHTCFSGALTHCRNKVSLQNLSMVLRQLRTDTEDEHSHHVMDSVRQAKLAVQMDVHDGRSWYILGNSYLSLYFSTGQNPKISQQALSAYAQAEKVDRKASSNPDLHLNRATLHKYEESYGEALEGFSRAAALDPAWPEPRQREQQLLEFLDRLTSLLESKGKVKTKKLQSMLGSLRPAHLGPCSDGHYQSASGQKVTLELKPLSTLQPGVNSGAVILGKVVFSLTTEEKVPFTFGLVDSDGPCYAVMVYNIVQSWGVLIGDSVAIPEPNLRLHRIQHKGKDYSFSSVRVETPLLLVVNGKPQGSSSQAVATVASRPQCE

Compound in the first test: CC1=C2C(=CC=C1)N=C(N(C2=O)C3=CC=CC=C3C)CN4C=NC5=C(N=CN=C54)N
The experiment in a line: log2 fold change, soluble protein after heating vs DMSO (PISA); higher = thermal stabilisation; K562 lysate, 10 uM; active = over 0.2 and 3.5 SD of the protein, either way, in both replicates (recomputed). The procedure, abridged: (§1)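 A 30 min treatment with 10 μM compound was applied to crude K562 extract at 1 mg/mL protein in PBS pH 7.4 with 1 mM MgCl2. Heating for 3 min spanned 48°C-58°C, after which aliquots were pooled, adjusted to 0.5% NP-40 at 4°C and spun at 21,000xg for 90 min. TMTpro 16plex LC-MS/MS of the supernatant, with channel sums equalised, gave values recorded as log-two fold change in thermal stability against solvent controls, from duplicates.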
With UFSP2 (UniProt Q9NUQ7), the log2 fold change was 0.057 (inactive).
On to TOPBP1 (UniProt Q92547), for which the log2 fold change was 0.026 (inactive).
Still for that read-out and setting: for UBR3 isoform 4 (UniProt Q6ZT12) the value was 0.009 (inactive).
In the case of TBC1D23 (UniProt Q9NUY8), the log2 fold change is -0.017 (inactive).
Still for that read-out and setting: to TBC1D2B (UniProt Q9UPU7) belongs -0.048 (inactive); to TMEM87B (UniProt Q96K49), 0.075 (inactive); to TNIK isoform 4 (UniProt Q9UKE5), -0.017 (inactive).
Regarding TLK2 isoform 2 (UniProt Q86UE8), the log2 fold change was 0.033 (inactive).
Same read-out and setting: to TK1 (UniProt K7ERV3) belongs -0.017 (inactive).
Turning to TTF2 (UniProt Q9UNY4), the log2 fold change is 0.003 (inactive).
Regarding TTC12 isoform 2 (UniProt Q9H892), the log2 fold change is 0.033 (inactive).
Same read-out and setting: to TIAL1 isoform 2 (UniProt Q01085) belongs -0.02 (inactive); to TUBB (UniProt P07437), -0.005 (inactive); to TRIM11 (UniProt Q96F44), 0.04 (inactive).
With TK1 (UniProt P04183), the log2 fold change is -0.017 (inactive).
On the same count and under the same terms, for TUBB4B (UniProt P68371) the value was 0.018 (inactive); for TDRD3 isoform 3 (UniProt Q9H7E2), 0.027 (inactive); for TTMP isoform 3 (UniProt Q5BVD1), 0.135 (inactive).
As for TRIM23 (UniProt P36406), the log2 fold change is 0.052 (inactive).
Still for that read-out and setting: for TGFBRAP1 (UniProt Q8WUH2) the value was 0 (inactive); for TPM4 (UniProt P67936), -0.021 (inactive); for TRIP12 isoform 2 (UniProt Q14669), -0.018 (inactive).
The same measure, in the same setting: to TRAPPC6A isoform 2 (UniProt O75865) belongs -0.043 (inactive); to TPP2 (UniProt P29144), -0.002 (inactive); to TYW3 (UniProt Q6IPR3), 0.065 (inactive).
The same measure, in the same setting: for TPM3 (UniProt P06753) the value was -0.018 (inactive); for TBC1D8B (UniProt Q0IIM8), -0.038 (inactive).
On to UBTF (UniProt P17480), for which the log2 fold change is -0.012 (inactive).
Turning to TTL (UniProt Q8NG68), the log2 fold change was 0.145 (inactive).
The same measure, in the same setting: for TEX30 (UniProt Q5JUR7) the value was -0.006 (inactive); for UCHL5 (UniProt Q5LJA9), -0.022 (inactive).
On to TMPO (UniProt P42166), for which the log2 fold change is 0.015 (inactive).
Same read-out and setting: to TRIM33 isoform 2 (UniProt Q9UPN9) belongs 0.022 (inactive); to TRIP13 (UniProt Q15645), 0.018 (inactive).
For the target UBXN2B (UniProt Q14CS0), the log2 fold change was 0.019 (inactive).
On the same count and under the same terms, for TUBGCP3 (UniProt Q96CW5) the value was 0.011 (inactive).
Same read-out and setting: to UBE2H (UniProt P62256) belongs 0.012 (inactive).
Same read-out and setting: to TUBGCP2 isoform 4 (UniProt Q9BSJ2) belongs 0.035 (inactive); to TRAF2 isoform 2 (UniProt Q12933), -0.005 (inactive).
In the case of TTC5 (UniProt Q8N0Z6), the log2 fold change was 0.035 (inactive).

Compound in another test: Cc1sc2c(c1C)C(c1ccc(Cl)cc1)=N[C@@H](CC(=O)OC(C)(C)C)c1nnc(C)n1-2
Described as above. The procedure, abridged:
as §1
With UFSP2 (UniProt Q9NUQ7), the log2 fold change is -0.04 (inactive).
TOPBP1 (UniProt Q92547): the log2 fold change is -0.016 (inactive).
On the same count and under the same terms, for UBR3 isoform 4 (UniProt Q6ZT12) the value was -0.016 (inactive).
The same measure, in the same setting: to TBC1D23 (UniProt Q9NUY8) belongs 0.016 (inactive); to TBC1D2B (UniProt Q9UPU7), -0.065 (inactive).
Same read-out and setting: for TMEM87B (UniProt Q96K49) the value was 0.001 (inactive); for TNIK isoform 4 (UniProt Q9UKE5), -0.032 (inactive); for TLK2 isoform 2 (UniProt Q86UE8), -0.015 (inactive).
Regarding TK1 (UniProt K7ERV3), the log2 fold change was -0.002 (inactive).
Consider TTF2 (UniProt Q9UNY4), for which the log2 fold change was 0.127 (inactive).
Regarding TTC12 isoform 2 (UniProt Q9H892), the log2 fold change is 0.044 (inactive).
TIAL1 isoform 2 (UniProt Q01085): the log2 fold change was 0.031 (inactive).
On to TUBB (UniProt P07437), for which the log2 fold change was 0.014 (inactive).
Turning to TRIM11 (UniProt Q96F44), the log2 fold change was -0.011 (inactive).
On the same count and under the same terms, for TK1 (UniProt P04183) the value was -0.045 (inactive); for TUBB4B (UniProt P68371), 0.042 (inactive).
Still for that read-out and setting: to TDRD3 isoform 3 (UniProt Q9H7E2) belongs 0.065 (inactive); to TTMP isoform 3 (UniProt Q5BVD1), -0.148 (inactive); to TRIM23 (UniProt P36406), 0.034 (inactive).
On the same count and under the same terms, to TGFBRAP1 (UniProt Q8WUH2) belongs 0.05 (inactive).
For the target TPM4 (UniProt P67936), the log2 fold change was -0.025 (inactive).
On the same count and under the same terms, for TRIP12 isoform 2 (UniProt Q14669) the value was 0 (inactive); for TRAPPC6A isoform 2 (UniProt O75865), -0.003 (inactive); for TPP2 (UniProt P29144), 0.039 (inactive).
The same measure, in the same setting: for TYW3 (UniProt Q6IPR3) the value was -0.029 (inactive); for TPM3 (UniProt P06753), 0.015 (inactive); for TBC1D8B (UniProt Q0IIM8), -0.013 (inactive).
In the case of UBTF (UniProt P17480), the log2 fold change was 0.007 (inactive).
Still for that read-out and setting: to TTL (UniProt Q8NG68) belongs 0.014 (inactive); to TEX30 (UniProt Q5JUR7), -0.1 (inactive).
On the same count and under the same terms, for UCHL5 (UniProt Q5LJA9) the value was -0.251 (inactive); for TMPO (UniProt P42166), 0.011 (inactive).
For TRIM33 isoform 2 (UniProt Q9UPN9), the log2 fold change was 0.011 (inactive).
Regarding TRIP13 (UniProt Q15645), the log2 fold change is 0.01 (inactive).
For UBXN2B (UniProt Q14CS0), the log2 fold change was 0.042 (inactive).
Still for that read-out and setting: for TUBGCP3 (UniProt Q96CW5) the value was 0.008 (inactive).
Regarding UBE2H (UniProt P62256), the log2 fold change was -0.046 (inactive).
The same measure, in the same setting: for TUBGCP2 isoform 4 (UniProt Q9BSJ2) the value was 0.018 (inactive); for TRAF2 isoform 2 (UniProt Q12933), -0.002 (inactive); for TTC5 (UniProt Q8N0Z6), 0.039 (inactive).

(Values after the supplement of paper PMC10849652.)
